From PubChem
The list is not random: actives were taken first. Their share in the collection is about 11%.
HEK293 tox = HEK 293 cell cytotoxicity; HEK 293 viability, ATP luminescence (CellTiter-Glo), 48-72 h; Potency, µM (top dose mostly 115 µM), without a hit: at the highest dose activity change, negative = cytotoxicity, hits mostly inhibitors; 94,000 compounds, 6.6% hits; AID 1345083; further: nearly all actives have a fitted effect of over 60% in size
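250 HEK 293 cells/well; compound by pintool; incubated 48 or 72 hr at 37 degree Celsius; CellTiter-Glo added, 10 min RT, luminescence imaged.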
NPR1 antag = human Npr1 receptor antagonism; HEK293 hNpr1 GloSensor cGMP, ANP-stimulated luminescence; Potency, µM (top dose mostly 46.3 µM), for inactives: at the highest dose activity change, negative = inhibition, most hits filed as inhibitors; 76,000 compounds, 1.6% hits; P16066; calls by dose curve; further: nearly all actives have a fitted effect of over 60% in size
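Compound pre-incubated 30 min at room temperature on GloSensor-loaded HEK293 cells stably carrying hNpr1 and the pGS-40F cGMP biosensor. Stimulation uses hNppA at 0.1 nM final; luminescence is taken at baseline and 20 min post-agonist.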
3T3 cytotox = kills NIH 3T3 cells; NIH 3T3 viability, CellTiter-Glo ATP luminescence, 48-72 h; Potency, µM (series often up to 96.7 µM), for the others: top-dose activity change, negative = cytotoxicity, most hits filed as inhibitors; 94,000 compounds, 4.3% hits; further: nearly all actives have a fitted effect of over 55% in size
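Cytotoxicity is measured as loss of cellular ATP: NIH 3T3 cells (400/well) are exposed to compound for 48 or 72 hr at 37 °C, then CellTiter-Glo luminescence is imaged after 10 min at room temperature.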
FLuc inh = Photinus pyralis luciferase inhibition. Potency, µM (series often up to 115 µM), usual class: inhibitors. 76,000 compounds, 2.5% hits. AID 1347043. P08659. purified P. pyralis luciferase, luminescence, biochemical; further: nearly all actives have a fitted effect of over 65% in size
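FLuc 10nM, D-luciferin 10uM, ATP 10uM, Mg acetate 10mM, Tris acetate pH 7.5, Tween/BSA; cpd qHTS; enzyme added last; CCD luminescence.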
* = called active by the depositor; i = inactive; ? = inconclusive; nt = no result shown; [ ] = dose if it differs, or a comment. Unless noted, the call rests on the fitted dose curve; in most records, active means well fitted curve in the direction sought with a large enough effect; inconclusive means small, poorly fitted or top-dose-only effect, or another doubt; inactive means no such curve, though single readings can be large; an effect the other way counts as inactive or inconclusive. On the % scale 0 is the no-effect control and ±100 the full control effect; potency means the concentration at half of the fitted maximal effect.

SMILES | HEK293 tox | NPR1 antag | 3T3 cytotox | FLuc inh
CN1C(=O)C2(CCN(C(=O)NC3CCCCC3)CC2)c2ccccc21 | ? | 3% | ? | i
CC(=O)N1CCCN(Cc2ccc3c(c2)OCO3)c2ccccc21 | ? | 4% | ? | i
Cc1noc2c(-c3cccc(CO)c3)cc(-c3cccs3)nc12 | 100µM* | 2%[70.6 µM] | 45µM* | i
CNC(=O)CN1CCCC(N2CCN(c3cccc(C(F)(F)F)c3)CC2)C1 (centres undefined) | -19% | 2% | -32% | i
Cc1nn(CC(=O)N2CCCCCC2)c(=O)c2nc(-c3ccccc3)sc12 | ? | 0% | -8% | i
O=C1CO[C@H]2CCN(Cc3ccc4c(c3)CCO4)CC[C@@H]2N1Cc1ccccc1 | ? | -21%[70.6 µM] | 100µM* | i
O=C(Nc1cc(-c2cccnc2)nn1-c1ccccc1)c1cccc(Br)c1 | 50µM* | nt | ? | nt
COc1ccc(CN2CCC3(CC2)CC(c2cccc(C(F)(F)F)c2)=NO3)cc1 | 50µM* | 2% | ? | i
CC(=O)N1CCn2c(nnc2C2CCCN2Cc2cc(Cl)ccc2F)C1 (centres undefined) | -7% | nt | -15% | nt
Cc1cnc(C)n1C1CCN(C(=O)CCC2CCCC2)CC1 | -26% | nt | -29% | nt
Cc1noc(C)c1[S+](=O)([O-])N1CCCC2(CC(c3cccc(C(F)(F)F)c3)=NO2)C1 (centres undefined) | 35µM* | -15% | -13% | i
CC(C)C(O)C1CCN(c2nccc(-c3cc(C(=O)O)ccn3)n2)CC1 (centres undefined) | -18% | 0% | -11% | 50µM*
c1cncc(CN2CCNc3cc(-c4cn[nH]c4)ncc3C2)c1 | ? | -1%[70.6 µM] | i | ?
Cc1ncc(CC(=O)NCC2CCN(c3cnn(C)c(=O)c3)C2)c(=O)[nH]1 (centres undefined) | -5% | 10% | -1% | i
NC(=O)c1ccc(-c2nc3c([nH]2)CN(c2ncnc4ccsc24)CC3)cc1 | 32µM* | -16% | -10% | i
Cc1cc2cc(-c3c(C)noc3C)nc(N(C)C)c2o1 | 100µM* | -2%[70.6 µM] | ? | i
CC(c1ccccc1)N1CCN(c2cccc(CN(C)S(C)(=O)=O)c2)CC1 (centres undefined) | 45µM* | nt | ? | nt
O=C(C1CCC1)N1CCNc2cnc(Nc3ccccc3)nc2C1 | ? | -29%[70.6 µM] | ? | i
CC(C)CNC(=O)c1cc2n(n1)CC(c1ccc3c(c1)OCO3)OC2 (centres undefined) | 45µM* | -3% | 40µM* | i
COc1ccc(C(=O)N2CCC3(CC2)OC(=O)N(Cc2cccnc2)C3(C)c2ccccc2)cn1 (centres undefined) | i | 0% | 40µM* | i
COc1ncccc1-c1cnc2[nH]cc(CC(=O)Nc3ccccn3)c2c1 | ? | ? | ? | i
CC(C)CCN1CC2(CCCN(C(=O)c3cc(C(F)(F)F)[nH]n3)C2)CCC1=O (centres undefined) | -13% | -2% | 45µM* | i
CC1(COc2cccnc2)COc2ccc(C(=O)NCCc3ccccc3)cc2N1 (centres undefined) | ? | 8.9µM* | ? | ?
COc1ccccc1C(=O)N1CC(CNc2cccnc2)C2(C1)CN(c1ccccc1)C2 (centres undefined) | ? | -6%[70.6 µM] | ? | i
CC(=O)N(C)CCc1noc(C2CN(Cc3c(F)cccc3Cl)C2)n1 | 40µM* | -1% | ? | i
SMILES | HEK293 tox | NPR1 antag | 3T3 cytotox | FLuc inh
CCOC(=O)c1cccc(NC(=O)c2ccc3c(c2)N(C)C2CCCCCN2C3=O)c1 (centres undefined) | 32µM* | -18% | ? | ?
COCCc1noc([C@@H]2CN(Cc3ccc(C(C)C)cc3)C[C@H]2CO)n1 | 40µM* | -28% | ? | i
COCC(=O)N1CCN(CCn2nc3n(c2=O)CCCC3)CC1 | 0%[172 µM] | nt | -19%[138 µM] | nt
COc1ccc(Nc2ccc3c(n2)CN(Cc2ccccc2F)C(=O)CO3)cc1 | 63µM* | ? | ? | i
CC(=O)N1CCN(C[C@@H]2C=C(C)[C@H](Cc3nnc(-c4ccccc4F)o3)C[C@H]2C(C)C)CC1 | ? | -16% | ? | i
CCNC(=O)CCc1c(CC)nn(-c2ccccc2)c1Oc1ccccc1F | ? | -1% | ? | i
CC(C)(C)NC(=O)C[C@@H]1CCNC[C@@H]1Cc1cc(-c2ccc(C(C)(C)C)cc2)on1 | 13µM* | -11%[70.6 µM] | 22µM* | i
CC1=C[C@@H](CN)[C@H](C(C)C)C[C@H]1Cc1nc2ccccc2[nH]1 | ? | -17%[70.6 µM] | ? | i
CNC(=O)c1cc(C2CC2)nc2c1c(C1CCCN(C(=O)c3cccnc3)C1)nn2C (centres undefined) | 1% | nt | -12% | nt
COc1ccc(-c2cc(N3CCCC(NC(=O)c4cccc(C#N)c4)C3)n[nH]2)cc1 (centres undefined) | ? | -16% | ? | 20µM*
CCS(=O)(=O)Nc1ccc(C)n(CC(=O)NCc2cc(F)ccc2F)c1=O | 6% | -1% | -6% | i
